# From PubChem
# Most compounds without a hit are left out; they make up all but 2.9% or so of the library.
# GRK2 inh: blocks RNA aptamer binding to human GRK2 | P25098 | bead flow cytometry, FAM-aptamer displacement from GRK2 | inhibition of aptamer binding, % at 10 µM | 330,000 compounds, 0.59% hits | AID 488847;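 active = inhibition of aptamer binding above 40%, roughly 3 SD of noise, on plates passing a quality check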;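 also: median bead fluorescence of bound FAM aptamer so fluorescent compounds give negative values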
# Target sequence (P25098 whole entry, looked up): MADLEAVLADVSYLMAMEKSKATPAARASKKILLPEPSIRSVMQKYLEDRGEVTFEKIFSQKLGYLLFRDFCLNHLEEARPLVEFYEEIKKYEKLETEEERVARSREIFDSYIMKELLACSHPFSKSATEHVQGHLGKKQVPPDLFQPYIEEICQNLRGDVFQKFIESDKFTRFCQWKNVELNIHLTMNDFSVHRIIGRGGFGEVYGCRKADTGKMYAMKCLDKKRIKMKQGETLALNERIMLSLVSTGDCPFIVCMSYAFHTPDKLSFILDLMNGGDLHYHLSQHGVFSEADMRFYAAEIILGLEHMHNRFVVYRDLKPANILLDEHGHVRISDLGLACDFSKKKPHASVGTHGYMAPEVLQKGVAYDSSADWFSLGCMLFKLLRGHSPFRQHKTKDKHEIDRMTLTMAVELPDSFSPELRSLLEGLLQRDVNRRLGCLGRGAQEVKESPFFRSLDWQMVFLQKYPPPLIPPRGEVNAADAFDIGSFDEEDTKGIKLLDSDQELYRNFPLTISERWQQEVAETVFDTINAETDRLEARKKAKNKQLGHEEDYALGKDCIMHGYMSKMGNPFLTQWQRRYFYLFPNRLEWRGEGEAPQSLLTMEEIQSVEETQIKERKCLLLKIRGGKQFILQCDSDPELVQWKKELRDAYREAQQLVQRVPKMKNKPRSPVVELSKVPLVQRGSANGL
# Beta2AR agonist: activates human beta-2 adrenergic receptor causing internalization. response, % (test concentration not listed). 340,000 compounds, 0.43% hits. P07550. Am2.2-beta2AR cells, FAP receptor internalization, flow cytometry. AID 504454;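 active = response above a set limit, near 3 SD of response in nonfluorescent compounds, cut at about 42% in these data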
# Granule exo inh: blocks lytic granule exocytosis. TALL-104 LAMP-1 surface exposure, flow cytometry; cells stimulated with thapsigargin and PMA. inhibition, % at 10 µM. 360,000 compounds, 0.66% hits;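 active = inhibition above about 55%, limit read from the data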
# NadD block: blocks S. aureus nicotinate mononucleotide adenylyltransferase | purified NadD enzyme, colorimetric absorbance read-out | inhibition, % at 20 µM | 360,000 compounds, 0.78% hits; in the data active = inhibition above about 26%
# PP1 inh: counter-screen for PP5 inhibitors: inhibitors of human PP1-alpha; P62136; purified PP1alpha, OMFP fluorescence; inhibition, % at 6.7 µM; 320,000 compounds, 0.9% hits; AID 2235;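 active = inhibition above the mean inhibition of all tested compounds plus 3 SD, computed separately for each screening campaign, cut at about 15% in these data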
# NadD inh conf: confirmation of Staphylococcus aureus NadD inhibitors | shares compounds with NadD block | purified S. aureus NadD, colorimetric enzyme assay | inhibition, % at 20 µM | 2,000 compounds, 13% hits; in the data active = inhibition mostly above about 42%, no sharp cut-off; inactive = mostly below about 42%
# Numbers without * were called inactive; · = no result shown.
SMILES,GRK2 inh,Beta2AR agonist,Granule exo inh,NadD block,PP1 inh,NadD inh conf
OC(COc1ccccc1)CN1CCCCC1 (centres undefined),·,0,1,1,·,·
CN(C)CCCN(C(=O)c1cc(-c2cccs2)nc2ccccc12)c1nc2ccc(F)cc2s1,0,16,41,6,14,·
CC(C)C[C@H]1CN([C@@H](CC(C)C)CN2CCC[C@@H]2CN2C(=S)NC[C@@H]2Cc2ccc(O)cc2)C(=S)N1CC1CCCCC1,·,·,23,30*,·,11
Cc1ccccc1N(C(=O)Cc1ccsc1)C(C(=O)NC1CCCCC1)c1ccc(F)cc1 (centres undefined),2,7,1,31*,-2,-3
Nc1nonc1-n1nnc(C(=O)N/N=C/c2ccccc2)c1CN1CCc2ccccc21,0,1,-6,61*,9,43
CCOc1ccc(CCN2C(=S)N([C@@H](Cc3ccc(O)cc3)CN3CCCC3CN3C(=S)NC[C@@H]3Cc3ccc(O)cc3)C[C@@H]2CC(C)C)cc1 (some centres undefined),·,14,-4,43*,·,38
Cc1ccc(-n2c(C)nnc2SCC(=O)N(C)c2c(N)n(Cc3ccccc3)c(=O)[nH]c2=O)cc1,0,-3,3,4,-3,·
CCNC(=S)N/N=C(\C)c1cccc([N+](=O)[O-])c1,2,-9,2,2,0,·
C[C@@H]1CCCCO[C@H](CN(C)C(=O)Nc2ccc(C(F)(F)F)cc2)[C@@H](C)CN([C@H](C)CO)C(=O)c2cc(NC(=O)c3ccncc3)ccc2O1,·,·,0,35*,·,35
COCCN(C(=O)Cc1cccs1)C(C(=O)NCc1ccc(OC)cc1)c1ccc(C)cc1 (centres undefined),1,-10,1,6,4,·
COc1cc(/C=C(\C#N)c2nc(-c3cc4ccccc4oc3=O)cs2)ccc1O,0,-93,5,50*,-5,-6
CC12C(=O)N(c3cccc4cccnc34)C(=O)C1C1C=CC2C1 (centres undefined),2,-6,-1,-3,1,·
Nc1nc(SCc2ccc(Cl)cc2Cl)nc2nc3c(cc12)CCCC3,0,-20,-2,36*,2,16
N=c1c(S(=O)(=O)c2ccc(Br)cc2)cc2c(=O)n3ccccc3nc2n1C1CCCCC1,1,8,-3,42*,-3,23
CCNc1ccc(Br)cc(C(=O)/C=C/c2ccccc2Cl)c1=O,4,-96,0,34*,7,18
O=C(O)c1ccc(COc2ccccc2/C=C2\NC(=O)N(Cc3ccc(F)cc3)C2=O)cc1,1,-5,-1,3,3,·
O=C1N[C@@H](Cc2ccccc2)C(=O)N2[C@@H]3N(S(=O)(=O)c4ccccc4)c4ccccc4[C@]3(Br)C[C@@H]12,2,-1,1,5,-2,·
Cc1cc(-c2csc(NC(=O)c3cc4ccccc4o3)n2)c(C)n1C,2,8,-2,36*,-6,8
CC(C)(C)OC(=O)[C@H](Cc1ccccc1)NC(=O)c1ncn2c1c(=O)[nH]c1ccc(Br)cc12,·,·,-9,40*,·,4
CCOC(=O)C1=C(CNCc2ccc(F)cc2)NC(=O)NC1c1cccc([N+](=O)[O-])c1 (centres undefined),1,-7,-3,-2,1,·
CCSc1nc(N)c(C#N)c(-c2ccccc2Cl)c1C#N,0,8,7,-4,1,·
COc1ccc(-c2c/c(=N\c3nc(-c4ccccc4)c(C)s3)c3ccccc3o2)cc1O,0,-26,19,39*,4,18
Cc1ccc(C(=O)Nc2ccc(N3CCCC3)cc2)c(C)c1,2,16,0,32*,4,4
COc1ccc(-c2ccc3[nH]c4c(c3c2)CCN2C[C@@H]([C@H](C)OC(=O)Nc3cc(Cl)cc(Cl)c3)[C@@H](N(C)C(=O)Nc3cc(Cl)cc(Cl)c3)C[C@@H]42)cc1,·,·,2,38*,·,1
Nc1ccccc1Sc1nc2ccccc2[nH]1,1,9,61*,34*,2,34
SMILES,GRK2 inh,Beta2AR agonist,Granule exo inh,NadD block,PP1 inh,NadD inh conf
COCCNC(=S)N(CCc1c(C)[nH]c2ccc(F)cc12)Cc1cccs1,4,-1,5,-15,-5,·
S=C1Cc2ccccc2N1,·,40,94*,31*,·,39
CCOC(=O)C1(Cc2cccc(OC)c2)CCN(Cc2ccc(OC)c(O)c2)CC1,0,-5,0,-9,2,·
O=C(N/N=C/c1c(Nc2cccc(C(F)(F)F)c2)nc2ccccn2c1=O)c1ccccc1[N+](=O)[O-],6,-3,-4,32*,0,5
Cc1cc(=O)n2c(n1)SCOC2,3,-9,1,-3,-4,·
CCc1cccc(C)c1NC(=O)Nc1c(Br)cnn1C,2,7,-5,-5,2,·
Nc1ccc2nc(-c3ccc(Cl)cc3)[nH]c2c1,0,5,0,11,8,·
Cc1ccc(-c2csc(NC(=O)CSc3nnc4c(n3)[nH]c3ccccc34)n2)cc1,0,-2,3,58*,17*,18
COc1cccc(-n2c(SCC(=O)N3CCc4ccccc43)nnc2-c2c[nH]c3ccccc23)c1,0,-7,-3,38*,2,7
COc1ccc(CN2CCN(c3nc4ccccc4s3)CC2)cc1,·,-7,-12,-12,·,·
Cc1ccc2[nH]c3c(=O)n(CC(=O)Nc4ccccc4N4CCN(C)CC4)ncc3c2c1,0,4,17,-9,-3,·
O=C(CNc1ccc2c(c1)OCO2)N/N=C\c1cn(Cc2ccccc2)c2ccccc12,0,9,-6,37*,17*,19
COc1ccccc1C(=O)NCC(=O)NCc1cc(=O)n(C)c(=O)n1C,0,2,-2,62*,-3,-3
CCNc1sc(C(=O)c2cccs2)c(N)c1-c1nc2ccccc2s1,3,8,25,30*,3,0
O=c1n(Cc2ccccc2)c(O)c2n1Cc1ccccc1N=C2c1ccccc1,·,·,1,-1,·,·
O=C(CSc1nc2scc(-c3ccco3)c2c(=O)n1-c1ccccc1)NCC1CCCO1 (centres undefined),4,4,0,30*,7,37
Cc1ccc(S(=O)(=O)N(C)C)cc1NC(=O)c1cc(S(=O)(=O)N2CCCCC2)ccc1N1CCOCC1,·,-10,-9,-2,·,·
CCC(=O)NC(c1cccs1)c1cc([N+](=O)[O-])c2cccnc2c1OC (centres undefined),·,·,-3,32*,·,26
COc1cc2c3c(c1)C(C)=CC(C)(C)N3C(=O)C2=O,2,4,4,-3,5,·
CCN(CC)S(=O)(=O)c1ccc(N2CCOCC2)c(NC(=O)c2nn(C(C)C)c(=O)c3ccccc23)c1,·,·,2,-3,·,·
